Test results published in PubChem BioAssay AID2291 (The Scripps Research Institute Molecular Screening Center, 2010).
The campaign covered roughly 16,000 compounds. About 75 (0.5%) were called active. This is one part of a sample in which actives are shown more often than they occur. No stated cut-off is given here; in the data, active means inhibition above about 30%; inactive means the rest.

target: Protein phosphatase methylesterase 1 (Homo sapiens) (UniProt Q9Y570); experiment: Maybridge compound blocking human PME-1 (AID 2291); settings: recombinant PME-1, FP-Rh probe fluorescence polarization; at 9 µM; stronger effect = higher value
Sequence (Q9Y570 whole entry, looked up): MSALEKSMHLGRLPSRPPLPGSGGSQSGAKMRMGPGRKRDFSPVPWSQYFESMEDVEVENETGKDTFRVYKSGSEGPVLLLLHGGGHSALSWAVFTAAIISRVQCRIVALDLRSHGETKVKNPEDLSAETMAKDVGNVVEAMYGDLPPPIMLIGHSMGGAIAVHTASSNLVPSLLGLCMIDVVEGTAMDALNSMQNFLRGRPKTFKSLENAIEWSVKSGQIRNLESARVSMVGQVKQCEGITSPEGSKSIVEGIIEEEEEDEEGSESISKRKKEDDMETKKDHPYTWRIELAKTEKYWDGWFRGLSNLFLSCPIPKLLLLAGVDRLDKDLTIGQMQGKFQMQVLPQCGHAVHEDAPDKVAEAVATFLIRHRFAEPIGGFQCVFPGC

inhibition, active:
O=C1C(Cl)=C(Oc2cc(Cl)c(Cl)cc2Cl)C(=O)c2ccccc21 33.4%
COC(=O)c1ccccc1-c1c2ccc(=O)cc-2oc2cc(O)ccc12 61.2%
O=C1Nc2ccccc2C12NNC(=S)NN2 65.2%

inhibition, inactive:
O=C(Nc1ccc(OCc2ccccc2)cc1)OCC1CN(Cc2ccccc2)CCO1 (configuration not stated) 5.09%
N#Cc1nccnc1N1CCN(c2ccccc2)CC1 1.69%
NNC(=O)c1cc2ccccc2s1 7.18%
Cn1/c(=N\N=C2CCCCC2)sc2ccccc21 24.3%
OC(c1ccncc1)c1c[nH]c2ccccc12 (configuration not stated) -0.868%
Cn1cc(Br)c(-c2cccc(NC(=O)c3ccccc3Cl)c2)n1 5.94%
CSC(=Nc1ccccc1C(F)(F)F)N1CCCC1 -2.33%
CN1CCCCC(C2=C(Cl)C(=O)CCC2)C1=O (configuration not stated) 3.98%
CCCC1NC(=O)NC(C)=C1C(=O)OCC (configuration not stated) -4.5%
CCOC(=O)c1c(N/N=C\c2ccccc2O)n[nH]c1C 7.03%
CCOc1cc(-c2cccs2)nc(N)n1 0.0895%
COC(=O)c1sccc1Oc1ccc(Cl)cc1[N+](=O)[O-] 2.05%
O=C(O)CCc1cccnc1 5.03%
O=C(Oc1ccccc1N1CCCCC1)c1sc2ccccc2c1Cl -0.751%
Cc1nc(-c2nnc(SCC(=O)c3ccc(F)cc3)n2C)cs1 3.93%
CC1=NOC(=O)/C1=C\c1ccccc1 3.58%
CC1(NC(=O)OCc2ccccc2)CC1NC(=O)OCc1ccccc1 (configuration not stated) -1.61%
COc1cccc(NC(=S)NNC(=S)NC2CC3CCC2C3)c1 (configuration not stated) 5.71%
CCOC(=O)N/N=C(\C)c1cccc(NC(C)=O)c1 -0.548%
O=C(Nc1ccccc1-c1ccccc1)c1cccs1 -1.11%
O=C(CN1C(=O)/C(=C/c2ccccc2Cl)N=C1c1ccccc1)c1ccccc1 -14%
CSc1nc(N)nc2nc[nH]c12 -1.11%
COCCOc1ccc(NC(=S)N2CCOCC2)cc1 -0.885%
COC(=O)c1scc(S(=O)(=O)Cc2ccco2)c1N/N=C(\C#N)S(=O)(=O)C(C)C 7.89%
NC(=O)c1ccccc1OCCOc1ccccc1C(N)=O -1.29%
CC(=O)Nc1ccc(C)cc1N=Cc1ccncc1 2.67%
CSc1ccc(C(F)(F)F)cc1NC(=S)Nc1ccccc1 0.0132%
N#CC(C#N)=C/C=C(/Sc1nc2cc(Cl)ccc2s1)c1ccc(Cl)cc1 3.07%
CC(C)(C)c1ccc(NC(=O)c2ccco2)c(NC(=O)C(Cl)(Cl)Cl)c1 2.58%
O=S(=O)(NC1Cc2ccccc2C1)c1ccc(-c2csnn2)cc1 7.03%
NC(CC(=O)O)c1ccccc1 (configuration not stated) 6.22%
Fc1ccc(COc2ccc(-c3nnco3)cc2)cc1 4.75%
O=C(Sc1ccccc1)c1ccc(C(F)(F)F)cc1 -0.43%
CCOC(=O)c1c(NC(=S)Nc2ccccc2)sc2c1CCN(C)C2 -2.27%
CSc1ccc(C(F)(F)F)cc1C(=O)/C=C/N(C)C -0.344%
COc1cc(NC(=O)COc2cc(Cl)c(Cl)cc2Cl)cc(OC)c1OC -4.1%
CCOC(=O)C(NC(=O)Nc1ccccc1)(Nc1ccccc1OC)C(F)(F)F (configuration not stated) -0.9%
Cc1cc(C)n(/N=c2\sc(-c3ccccc3)cn2C2CC3C=CC2C3)c(=O)c1C#N (configuration not stated) 1.38%
O/N=C/c1sccc1Oc1ccccc1 5.19%
COc1cc(CC/C(C)=N/O)ccc1O 3.22%
O=C(O)c1ccccc1/C=N/Nc1cc(Cl)ccc1Cl 6.19%
COC(=O)c1cc(S(=O)(=O)NCc2csc(-c3cccs3)n2)oc1C -1.1%
COc1ccc(-c2ccc(/C=N/NC(=O)CCc3ccc(O)cc3)s2)cc1 -3.06%
O=C(O)/C=C/C(=O)Nc1ccc(NC(=O)c2ccccc2O)cc1 -5.93%
O=C1c2ccc3c4c(ccc(c24)C(=O)N1c1ccccc1)C(=O)N(c1ccccc1)C3=O 5.87%
O=C(O)c1onc2ccccc12 -2.58%
O=C(c1cc(-c2cccs2)on1)N1CCCCC1 -4.77%
COc1ccc(CCN=C(C)c2cc(Cl)cc(Cl)c2O)cc1OC 0.059%
COc1ccc(COCC(O)CN2CCC(C(N)=O)CC2)cc1 (configuration not stated) 1.38%
O=[N+]([O-])c1ccc(C2CC2(Br)Br)cc1 (configuration not stated) 0.49%
Nc1nc(C23CC4CC(CC(C4)C2)C3)cs1 8.45%
NC(=O)c1c(C(F)(F)F)cc(C(F)(F)F)cc1C(F)(F)F -0.0338%
Cc1ccc(/C=c2\sc3nc4ccccc4n3c2=O)o1 7.34%
N#Cc1c(N)nc2c3c1NC(O)(c1ccccc1)C(C#N)C3c1cc(Cl)ccc1O2 (configuration not stated) -25.9%
N#Cc1cn(C2CCCCC2)c(=O)[nH]c1=O 6.75%
OCCNc1nc2ccccc2[nH]1 -2.41%
N#Cc1c(-c2cccs2)oc(-n2cccc2)c1-c1cc(Br)cs1 -56.1%
CSc1nc2c(c(/C=C/c3ccccc3)c1C#N)CCC2 0.0789%
CCOC(=O)C(O)(NC(=O)Nc1ccccc1)C(F)(F)F (configuration not stated) 6.03%
CSc1nc(N)c2ccccc2n1 4.47%
COC(=O)c1cnc(Oc2ccc(N)cc2)cc1C(F)(F)F 0.526%
NC(=O)c1ccc(-c2csnn2)cc1 4.57%
NNC(=O)CSc1nnc(-c2ccccc2)n1-c1ccccc1 3.4%
Cc1ccc(S(=O)(=O)NC(=O)NCCSCc2ccco2)cc1 5.18%
FC(F)(F)c1cccc(-n2c(-c3ccncc3)n[nH]c2=S)c1 -4.3%
CSc1nccc(-c2ccc(S(=O)(=O)n3nc(C)c(Br)c3C)s2)n1 -1.68%
O=C(NCc1ccc2c(c1)OCO2)c1cccc2c1OCCCO2 -4.73%
O=C1CSC(=S)N1c1ccc(N2CCCCCC2)c(N2C(=O)CSC2=S)c1 -4.27%
O=C1c2cc(S(=O)(=O)Oc3ccccc3)ccc2-c2ccc(S(=O)(=O)Oc3ccccc3)cc21 5.56%
OC(COc1ccc(F)cc1)(c1ccccc1)c1ccccc1 2.52%
CC1=CC(=O)C(CCC2=CC(=O)C(C)=CC2=O)=CC1=O -5.46%
COc1ccccc1NC(=O)c1ccc(C#Cc2ccccc2)o1 -10.2%
Cc1ccc(NC(=S)C(C#N)C(=O)N2CCCC2)c(C)c1 (configuration not stated) -4.1%
Clc1ccc(C2=NN(Cc3ccccc3)CC2)s1 2.04%
Cc1c(-c2cnc(NC(=O)c3ccccc3)s2)sc2ccc(Cl)cc12 -9.03%
Cc1nc2cc3c(cc2s1)OCO3 -0.92%
COC(=O)c1ccccc1N(C)C(=O)c1cc(OC)c(OC)c(OC)c1 0.643%
CS/C(N)=N/N=C/c1cccs1 1.26%
CC(=O)OC1=CCC2C3CC[C@@]4(C)CC(OC(C)=O)CCC4(C)C3C(OC(C)=O)CC12C (some centres not stated) -6.54%
CCCCc1c(COC)nc(-c2ccc(Cl)cc2)[nH]c1=O 2.14%
CCCCOC(=O)c1ccc(-c2ccccn2)s1 5.14%
COc1ccc(-c2nnc(SCC(O)C(F)(F)F)n2-c2cccc(OC)c2)cc1 (configuration not stated) 1.14%
O=S(=O)(Oc1cccc(C(F)(F)F)c1)c1cc(S(=O)(=O)c2ccccc2)cs1 -3.1%
NC(=O)c1cccc2c1OCCO2 6.89%
Oc1ccccc1C=Nc1ccc(F)cc1 -4.6%
NC(=S)N/N=C\Cc1nnnn1-c1ccc(Cl)cc1 1.94%
COCn1nnc2ccccc21 0.294%
COC(=O)c1cc(OC)c(OC)cc1NC(=O)CSc1ccc(Cl)cc1 5.14%
Cc1nc(C(F)(F)F)ccc1C(=O)NC1CCCc2ccccc21 (configuration not stated) 1.46%
FC(F)(F)C1=CC=NCCN1 10.1%
O=C(O)C1CC2CC1CCC2O (configuration not stated) 4.17%
O=C(Nn1cnnc1)c1cccs1 5.13%
CCOC(=O)NC(=O)/C(=C/NCc1cccs1)C(=O)OCC 0.233%
COc1ccc(/C=C(\NC(=O)c2ccccc2)C(=O)N/N=C/c2ccc3c(c2)OCO3)cc1 -5.56%
O=C(Nc1cc2ccccc2s1)N1CCN(Cc2c(F)cccc2Cl)CC1 0.279%
CCOC(=O)c1c(-c2ccco2)csc1NC(=O)Nc1ccc(Cl)cc1 -41.9%
CCOC(=O)C(=CNc1cc(C(F)(F)F)ccc1NCc1ccccc1)C(=O)OCC 1.63%
CC(=O)N1C=CC(c2c[nH]c3ccccc23)C=C1 -3.18%
O=C(NC(=S)Nc1nc(-c2ccc(Cl)cc2)cs1)C1CC1 -13.9%
